High-throughput results: PubChem, several laboratories
The list is not random: actives were taken first. Their share in the collection is about 4.9%.
Calb FLC: C. albicans growth inhibition with fluconazole, primary screen, CaCi-2 strain, Alamar Blue fluorescence; C. albicans CaCi-2 (fluconazole-resistant clinical isolate) + fluconazole, 48 h; growth inhibition, % (concentration not given with the values); AID 1979, 2009; 300,000 tested, 0.57% active;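 active = growth inhibition above about 58% in most replicates, limit read from the data, passing the limit was not always enough; inconclusive = exactly half the replicates above a set limit; inactive = most replicates below a set limit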;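 also: all wells also contain fluconazole at 8 µg/ml as a sub-toxic cotreatment; 0% = median of DMSO wells and 100% = median of geldanamycin control wells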
CSC inhib: cancer stem cell viability inhibitors, primary screen, luminescence; cancer stem cell-like cells viability; inhibition, % at 7.5 µM; 300,000 tested, 1.1% active; AID 2717, 2010; in the data active = inhibition above about 75%; inconclusive = no clear call, values can overlap the other calls; tested in HMLE shEcad cells
PP5 primary: PP5 phosphatase inhibitors, primary screen, biochemical, fluorescence | Serine/threonine-protein phosphatase 5 (Homo sapiens), P53041 | purified PP5c, OMFP substrate fluorescence | inhibition, % at 6.7 µM | 320,000 tested, 0.18% active;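 active = inhibition above the campaign's mean inhibition across all tested compounds plus 3 SD, cut at about 9.5% in these data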;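 also: 0% = DMSO only and 100% = 100 µM cantharidin control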
Beta apoptosis: inhibitors of cytokine-induced beta cell apoptosis, primary screen, luminescence; INS-1E cytokine-induced death, ATP luminescence, 48 h; percent of positive-control rescue, neutral wells zero; protection from apoptosis, % (no concentration beside the values); 300,000 tested, 0.8% active;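 active = Every replicate reaches about 75%, or at least half do and their mean reaches it too, limit read from the data; inconclusive = At least half of replicates reach the limit but their mean does not; inactive = Under half of replicates reach the limit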;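 also: 0% = cytokine-treated negative control wells and 100% = positive control rescue; higher means more ATP so stronger rescue from cytokine killing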
Mdm2-MdmX inh: inhibitors of human Mdm2-MdmX association, primary screen, cell-based, luminescence, split luciferase, SaOS-2, uHTS | SaOS-2 split-luciferase Mdm2/MdmX complementation | inhibition, % at 8 µM | Protein Mdm4 (Homo sapiens) + E3 ubiquitin-protein ligase Mdm2 (Homo sapiens), … | 330,000 tested, 3% active;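 active = inhibition of at least 50% at 8 µM in the primary screen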
Target sequence (O15151 whole entry, looked up): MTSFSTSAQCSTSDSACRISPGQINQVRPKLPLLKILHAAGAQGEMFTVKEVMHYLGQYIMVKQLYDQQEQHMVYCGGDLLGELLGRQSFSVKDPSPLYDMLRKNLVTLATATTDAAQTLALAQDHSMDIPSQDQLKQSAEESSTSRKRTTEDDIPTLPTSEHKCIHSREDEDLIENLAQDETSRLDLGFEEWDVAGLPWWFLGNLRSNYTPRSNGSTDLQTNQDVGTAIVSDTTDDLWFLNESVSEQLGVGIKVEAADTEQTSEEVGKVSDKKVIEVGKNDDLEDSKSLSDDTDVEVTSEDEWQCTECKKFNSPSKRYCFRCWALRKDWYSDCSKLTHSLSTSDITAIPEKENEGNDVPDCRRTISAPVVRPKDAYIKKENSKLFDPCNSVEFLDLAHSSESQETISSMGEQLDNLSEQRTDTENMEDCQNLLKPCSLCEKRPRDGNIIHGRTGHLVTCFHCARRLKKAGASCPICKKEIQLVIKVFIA
Target sequence (Q00987 whole entry, looked up): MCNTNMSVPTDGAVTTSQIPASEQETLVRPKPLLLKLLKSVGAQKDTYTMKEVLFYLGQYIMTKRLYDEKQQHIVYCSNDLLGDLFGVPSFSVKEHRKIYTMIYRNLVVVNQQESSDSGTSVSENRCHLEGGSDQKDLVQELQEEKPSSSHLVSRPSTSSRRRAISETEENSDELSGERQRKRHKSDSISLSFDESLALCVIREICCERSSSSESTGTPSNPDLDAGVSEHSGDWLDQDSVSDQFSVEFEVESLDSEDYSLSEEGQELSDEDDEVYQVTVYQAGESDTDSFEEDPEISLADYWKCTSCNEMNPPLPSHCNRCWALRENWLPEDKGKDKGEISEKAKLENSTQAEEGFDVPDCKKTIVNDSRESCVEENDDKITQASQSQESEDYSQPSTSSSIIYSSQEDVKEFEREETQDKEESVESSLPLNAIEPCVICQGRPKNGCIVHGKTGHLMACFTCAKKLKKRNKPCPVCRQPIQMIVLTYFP
PP1 inh: PP1-alpha phosphatase inhibitors, primary screen, counter-screen for PP5 inhibitor project, biochemical, fluorescence, OMFP substrate, single point. Serine/threonine-protein phosphatase PP1-alpha catalytic subunit (Homo sapiens), P62136. purified PP1alpha. 320,000 tested, 0.9% active. AID 2235, 2010. inhibition, % at 6.7 µM;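 active = inhibition above the mean inhibition of all tested compounds plus 3 SD, computed separately for each screening campaign, cut at about 15% in these data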
Mdm2-MdmX conf: Mdm2-MdmX complex disruptors, retested hits, confirmation, luminescence, single concentration; shares compounds with Mdm2-MdmX inh; Mdm2-MdmX binding, luminescent assay; inhibition, % at 8 µM; 10,000 tested, 55% active; in the data active = inhibition above about 40%
Full FLuc ctr: full-length luciferase signal inhibition, confirmation, counter-screen for Mdm2/MdmX interaction inhibitor project, cell-based, single concentration, SaOS-2 | SaOS-2 full-length luciferase counterscreen, luminescence | shares compounds with Mdm2-MdmX inh | 6,200 tested, 77% active | inhibition, % at 8 µM | AID 504607, 2011;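 active = mean inhibition at 8 µM reaching about 37%, which flags the compound as non-specific, limit read from the data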;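 also: p53-null SaOS-2 cells with luciferase driven by a doxycycline-inducible promoter; compound on cells about two nights before reading with doxycycline added after day one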
Numbers without * were called inactive; ? = inconclusive; · = no result given.

SMILES	Calb FLC	CSC inhib	PP5 primary	Beta apoptosis	Mdm2-MdmX inh	PP1 inh	Mdm2-MdmX conf	others
Cc1ccc(Nc2nc(N)nc(CSc3nnc(-c4ccncc4)o3)n2)cc1	·	-13	-1	-9	67*	2	20
CCn1cnc2cc(NS(=O)(=O)c3ccc(C)cc3)ccc21	-22	1	6	1	19	-5	·
O=C(N/N=C/c1cc(Br)cc(Br)c1O)c1cccc(N2CCCC2=O)c1	?	11	1	2	58*	4	50*	Full FLuc ctr=26
CN(C(=O)CSc1nnc(-c2ccc(F)cc2)n1C)C1CCS(=O)(=O)C1 (stereo not drawn)	·	-10	·	-7	-16	·	·
COc1ccc(C2c3[nH]c4ccccc4c3CCN2Cc2cccn2-c2ncccn2)cc1C (stereo not drawn)	35	-4	3	40	47	1	·
C[C@@H]1CN([C@@H](C)CO)C(=O)Cc2cc(NC(=O)Nc3ccc(F)cc3)ccc2O[C@@H]1CN(C)Cc1ccc(Cl)c(Cl)c1	·	·	·	66	100*	·	63*	Full FLuc ctr=56*
CCn1c(=S)[nH]c2cc(S(=O)(=O)N3CCCCC3)ccc21	19	1	1	-39	82*	2	49*	Full FLuc ctr=84*
O=C(CCCN1C(=O)/C(=C\c2cccc(Br)c2)SC1=S)Nc1cccnc1	46	47	1	-6	100*	8	86*	Full FLuc ctr=24
CCn1cc(C(=O)O)c(=O)c2cc(F)c(N3CCN(C(=S)NC(=O)c4ccccc4Cl)CC3)cc21	-3	-11	1	-2	22	-1	·
CCOC(=O)c1ccccc1NC(=O)CSc1ccc(-c2ccccn2)nn1	15	-3	5	-4	75*	4	77*	Full FLuc ctr=36*
COc1ccc(NS(=O)(=O)c2cc(NC(=O)c3ccccc3)ccc2N2CCOCC2)cc1	·	29	·	10	60*	·	32
Cc1cc(-c2ccc(C(C)C)c(S(=O)(=O)N3CCN(c4ccccn4)CC3)c2)on1	8	56	2	32	63*	5	62*	Full FLuc ctr=52*
Cc1cc(Cl)ccc1NC(=O)CN1CCCC1	12	-6	1	-3	-8	1	·
C=CCC[C@@H](Cc1ccc(F)cc1)C(=O)OC[C@@H](Cc1c[nH]c2ccccc12)NC(=O)[C@@H](CC=C)CC(=O)N(CCO)Cc1ccccc1	·	?	·	-3	93*	·	27
Cc1onc(-c2ccccc2)c1C(=O)NC(=S)NNC(=O)c1ccc(O)cc1O	-3	34	2	91*	59*	6	43*	Full FLuc ctr=71*
COc1ccccc1NC(=O)CN(Cc1ccccc1)S(C)(=O)=O	5	1	-2	-12	-11	-1	·
CC(C)(C)c1ccc(CN2N=Nc3ccccc3S2(=O)=O)cc1	1	-3	2	15	67*	-2	47*	Full FLuc ctr=59*
O=C(N/C=C/n1cnc2cc(C(F)(F)F)ccc21)c1ccccc1	2	10	0	-8	-18	1	·
CN(C)C(CNC(=O)c1cccc(S(=O)(=O)NCc2ccccc2)c1)c1ccco1 (stereo not drawn)	2	-11	0	-1	-10	-7	·
Cc1ccccc1C(=O)NCCCNC(=O)c1ccccn1	-2	-5	3	1	-9	0	·
O=C(NCc1ccco1)c1ccccc1NS(=O)(=O)c1ccc(Cl)s1	62	-4	3	-2	-2	1	·
COc1cccc(C(=O)N2CCN(C(=O)C3COc4ccccc4O3)CC2)c1 (stereo not drawn)	5	-11	-2	3	-9	-2	·
N/C(=N\OC(=O)c1ccc([N+](=O)[O-])cc1Cl)c1ccccn1	23	6	3	12	54*	-2	37
CCCCNc1c(-c2cccc(-c3cc(C(C)=O)cs3)c2)nc2ccc(C)cn12	1	125*	6	2	81*	7	58*	Full FLuc ctr=60*
Cc1onc(C(=O)Nc2c(C)n(C)n(-c3ccccc3)c2=O)c1[N+](=O)[O-]	-5	-5	-1	0	-1	0	·
SMILES	Calb FLC	CSC inhib	PP5 primary	Beta apoptosis	Mdm2-MdmX inh	PP1 inh	Mdm2-MdmX conf	others
Cc1sc2nc(CSC(C)C(=O)N(C)CC(=O)Nc3ccccc3C(F)(F)F)[nH]c(=O)c2c1C (stereo not drawn)	4	-7	-2	-6	51*	0	27
Cc1ccc2c(c1)N(C(=O)CCC(=O)NC1CCC(C)CC1)CCO2 (stereo not drawn)	-6	12	2	-5	13	8	·
CC(C)CN1C(=O)N(c2ccc(Cl)cc2)C(C)(O)CC1(C)C (stereo not drawn)	-6	-9	3	4	7	-1	·
CN1Cc2c(N3CCOCC3)nc3sc(C(=O)c4ccccc4)c(N)c3c2CC1(C)C	-5	-3	2	0	59*	3	24
O=C(N/N=C/c1cccc(O)c1)c1ccc(COc2cccc3cccnc23)cc1	?	-3	-1	6	54*	-7	23
O=C(Nc1ccc(-c2nc3ccc(NC(=O)c4cccs4)cc3[nH]2)cc1)c1cccs1	-3	102*	0	24	95*	8	47*	Full FLuc ctr=34
COc1ccc(C(CNC(=O)c2ccc(-c3nc4ccccc4s3)o2)N2CCCC2)cc1 (stereo not drawn)	·	0	1	-3	13	1	·
c1ccc(CC2CCN(Cc3ccccn3)CC2)cc1	-4	-3	1	-3	4	0	·
O=C(CN1C(=O)c2ccccc2C1=O)Nc1ccc(-c2nc3ccccc3o2)cc1	3	-16	3	-6	-11	3	·
COc1ccc(NC(=O)c2cnc(SC)nc2C)c(OC)c1	0	-8	2	-1	-31	1	·
O=C(Nc1ccccc1Oc1ccccc1)c1cc([N+](=O)[O-])ccc1Cl	11	1	2	-10	79*	-6	48*	Full FLuc ctr=68*
C#CC(=O)N(c1cccc(OC)c1)C(C(=O)NC1CCCC1)c1cccs1 (stereo not drawn)	7	6	0	94*	97*	5	100*	Full FLuc ctr=52*
CCOCCCN1C(=O)C(=O)N(CC(=O)N2c3ccccc3NC(=O)CC2C)C1=O (stereo not drawn)	·	-9	1	-1	17	-2	·
